Screening data: PubChem, National Center for Advancing Translational Sciences (NCATS)
Vaccinia mCherry = vaccinia inhibition (mCherry reporter). Vaccinia virus mCherry reporter infection, fluorescence. Potency, µM (top dose mostly 36.5 µM), without a hit: top-dose activity change, negative = inhibition, most hits filed as inhibitors. 310,000 tested, 0.63% active; calls by dose curve; tested in A549 cells; also: potency is read from the fitted curve at half-maximal effect; nearly all actives have a fitted effect of over 35% in size
HCMV antiviral = inhibitors of human cytomegalovirus; HFF cells, HCMV-luciferase reporter, 72 h; hits give low values; activity change, negative = inhibition, % at 57.5 µM; 410,000 tested, 4.5% active; AID 1259415; in the data active = activity change below about -60%; inconclusive = no clear call, values can overlap the other calls; inactive = above about -39%
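Screen run at 2 compound doses on HFFs infected with reporter HCMV, MOI 1 PFU/cell. Luciferase activity from cell lysates at 72 h post infection gave inhibition relative to buffer-only and Salinomycin wells.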
Vaccinia Venus = vaccinia inhibition (Venus reporter). Vaccinia virus Venus reporter expression, fluorescence. Potency, µM (doses to about 36.5 µM), for the others: at the top dose activity change, negative = inhibition, hits mostly inhibitors. 330,000 tested, 0.46% active. AID 720580; calls by dose curve; tested in A549 cells; also: potency is read from the fitted curve at half-maximal effect; nearly all actives have a fitted effect of over 30% in size
LmPK inh = blocks Leishmania mexicana pyruvate kinase activity | purified LmPK, Kinase-Glo ATP luminescence, 1 h | AID 1721 | Q27686 | 290,000 tested, 0.37% active | Potency, µM (series often up to 57.5 µM), without a hit: at the top dose activity change, negative = inhibition, actives largely listed as inhibitors; also: potency is read from the fitted curve at half-maximal effect
Target sequence (Q27686 whole entry, looked up): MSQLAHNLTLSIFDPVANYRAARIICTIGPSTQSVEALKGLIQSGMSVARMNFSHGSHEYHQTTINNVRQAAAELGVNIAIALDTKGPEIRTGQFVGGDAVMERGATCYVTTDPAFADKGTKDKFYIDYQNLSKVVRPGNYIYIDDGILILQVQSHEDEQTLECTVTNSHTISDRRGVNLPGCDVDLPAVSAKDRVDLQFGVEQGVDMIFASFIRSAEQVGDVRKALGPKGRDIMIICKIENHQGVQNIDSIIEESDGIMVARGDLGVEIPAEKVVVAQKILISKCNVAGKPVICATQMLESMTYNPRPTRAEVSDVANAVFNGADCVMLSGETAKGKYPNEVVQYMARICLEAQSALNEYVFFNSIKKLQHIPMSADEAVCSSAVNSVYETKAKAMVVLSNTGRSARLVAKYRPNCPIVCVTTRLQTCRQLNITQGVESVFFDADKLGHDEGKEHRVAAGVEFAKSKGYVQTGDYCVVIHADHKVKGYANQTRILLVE
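Kinase-Glo luminescence read after 1 h RT reaction of 0.1 nM LmPK with 0.5 mM PEP and 0.1 mM ADP. Activity scaled between uninhibited and enzyme-free controls.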
Tb PYK inh = T. brucei pyruvate kinase inhibition | AID 624173 | Potency, µM (titrated, usually from 76.8 µM), for inactives: at the highest dose activity, negative = inhibition, hits mostly inhibitors | TbPYK enzyme, Kinase-Glo Plus ATP luminescence, 45 min | 410,000 tested, 0.12% active | Q57TT1; also: potency is read from the fitted curve at half-maximal effect; nearly all actives have a fitted effect of over 50% in size
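Quantitative HTS: titrated library compounds versus trypanosomal pyruvate kinase in TEA buffer (pH 7.2) containing KCl, MgCl2, BSA and Tween-20. Reactions were initiated with ADP, 130 uM final. Kinase-Glo Plus luminescence was read after 45 min at RT.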
* = called active by the depositor; i = inactive; ? = inconclusive; · = not tested or not shown; ! = repeats disagree; [ ] = dose if it differs, or a comment. Rows were chosen to be rich in hits. Some 5% of all compounds tested hit in one or more screens of this group. Unless noted, calls follow the shape of the dose curve; as a rule, active = well fitted curve in the direction sought with a large enough effect; inconclusive = small, poorly fitted or top-dose-only effect, or another doubt; inactive = no such curve, though single readings can be large; an effect the other way counts as inactive or inconclusive. % is scaled to controls: 0 for no effect and ±100 for the full control effect.

SMILES	Vaccinia mCherry	HCMV antiviral	Vaccinia Venus	LmPK inh	Tb PYK inh
CC1(C)Cc2c(sc3ncn4nc(CCC(=O)O)c(=O)nc4c23)CO1	-9%	11	-2%	-4%	-2%
CCC(C)(C)C(=O)Nc1cc([N+](=O)[O-])ccc1Cl	-6%	78	7%	3%	-5%
COc1ccc(C2CC(=O)N(Cc3ccc(C)cc3)c3c2c(C)nn3-c2nc(C)cc(C)n2)c(OC)c1 (stereo unspecified)	-6%	5	-3%	·	0%
Cc1cc(C)c(S(=O)(=O)NCCc2sc3nc(-c4ccc(F)cc4)nn3c2C)c(C)c1	-14%	-60*	?	·	3%
CN(CC(=O)Nc1cccc(F)c1)CC(=O)Nc1ccc(Cl)cc1[N+](=O)[O-]	-19%	21	-5%	-3%	-2%
CCc1ccc(-c2cc(C(=O)NCCCn3ccnc3)c3ccccc3n2)s1	·	·	·	0%	·
Cc1cccc(C)c1NC(=O)CN(C)C(=O)c1cccc(S(=O)(=O)N2CCN(c3ccc(F)cc3)CC2)c1	?	-87*	-28%	·	1%
O=C(O)c1ccc(-c2nc(-c3ccccc3)c(-c3cccs3)[nH]2)cc1	0%	0	-2%	-4%	-11%
COc1ccc(C(=O)c2nccc3cc(OC)c(OC)cc23)cc1OC	-11%	·	-3%	·	2%
CCOC(=O)c1c(-c2ccc(F)cc2)csc1NC(=O)C1CCCO1 (stereo unspecified)	-9%	-60*	-2%	9%	-12%
C=CCN(c1ccccc1OC)S(=O)(=O)c1cccc(C(=O)OCC(=O)c2c(N)n(C)c(=O)n(C)c2=O)c1	-17%	-70*	?	·	4%
COc1cc(OC)cc(C(=O)Nc2ccccc2-c2nnn(CC(=O)Nc3cc(C)on3)n2)c1	-10%	-63*	1%	3%	-2%
COc1ccc(C2c3cc4c(cc3OC(NNC(N)=O)C2C)OCO4)cc1 (stereo unspecified)	-11%	11	?	·	1%
C/C(=N\NC(=O)c1ccc(Cl)cc1)c1ccccn1	?	-101*	?	0%	-5%
CCOC(=O)Cc1csc(NC(=O)Nc2ccc(Cl)cc2)n1	-11%	3	-23%	5%	11%
Cc1oc(-c2ccc(Cl)cc2)nc1CN1CCC(C(=O)NCCCN2CCCC(C)C2)CC1 (stereo unspecified)	·	-101*	·	4%	2%
CC(=O)Nc1ccc(N=c2cc([N+](=O)[O-])cc(Cl)n2O)cc1	8.9µM*	-85*	?	-8%	-6%
CCOC(=O)Nc1sc(C)nc1-c1ccccc1	-5%	-7	-5%	-5%	-5%
NNC(=O)c1nc(-c2ccccc2)cc(-c2ccccc2)n1	·	-63*	·	-1%	2%
COc1cc(C2c3cc4c(cc3OC(NCc3ccccc3)C2C)OCO4)cc(OC)c1OC (stereo unspecified)	?	-80*	-28%	·	1%
COC(=O)Nc1ccc(S(=O)(=O)N2CCCc3ccccc32)cc1	·	-62*	·	3%	-2%
CCCC/C(C)=N/NC(=O)Nc1ccccc1	-11%[1.46 µM]	16	-20%	2%	1%
COc1ccccc1CNCC(O)Cn1c2ccccc2c2ccccc21 (stereo unspecified)	·	-99*	·	4%	2%
COc1ccccc1OC(C)C(=O)Nc1cccc(-c2nc3ccccc3s2)c1 (stereo unspecified)	-24%	26	-11%	·	-12%
CC(C)N1CCc2c(sc(NC(=O)CCS(=O)(=O)c3ccccc3)c2C(N)=O)C1	·	-111*	·	5%	-3%
SMILES	Vaccinia mCherry	HCMV antiviral	Vaccinia Venus	LmPK inh	Tb PYK inh
CCCCc1c(C)c(C#N)c2[nH]c3ccccc3n2c1=O	·	-73*	-15%	-2%	-2%
COC(=O)C1CCC(=O)N1C(c1ccc(OC)cc1)c1cc(OC)c(OC)c(OC)c1 (stereo unspecified)	?	-81*	?	·	0%
Cn1nc(C(F)(F)F)c(/C=N/OC(=O)c2ccccc2Cl)c1SCc1ccccc1Cl	·	?	·	-1%	-7%
COc1ccc(-c2cc(C)no2)cc1S(=O)(=O)N1CCOc2ccc(Cl)cc21	-10%	?	1%	12%	2%
Cc1cc(NC(=O)C2CCCN(S(=O)(=O)c3cnc[nH]3)C2)ccc1Br (stereo unspecified)	8%	-3	-5%	8%	-4%
COc1ccc(C2SCC(=O)N2CCc2ccc(OC)c(OC)c2)cc1 (stereo unspecified)	·	-71*	·	5%	-2%
COc1cc(C(O)c2nc(-c3ccc(F)c(Cl)c3)cs2)ccc1F (stereo unspecified)	i	-12	-27%	·	1%
CCOc1ccc(CCNC(=O)COC(=O)c2ccncc2)cc1OCC	·	2	·	·	1%
